Screening results: PubChem, Paczesny and Yang Labs, IUPUI and University of Michigan
This excerpt belongs to a sample that is enriched for hits.
ST2 inh – blocks human ST2 binding to IL-33; AID 1259354; Q01638; 78,000 tested, 2.3% active; inhibition, % for hits at 17 µM; AlphaLISA ST2-Fc/biotin-IL-33 interaction, 1 h; in the data active means inhibition above about 30%
Of the large screens only hits and unclear results are named; the others gave an inactive call.

CCN(CC)CC(=O)Nc1ccc(Br)cc1	none
O=C(CSc1nc2c([nH]c3ccccc32)c(=O)n1-c1ccc(Cl)cc1)Nc1nccs1	ST2 inh 31%
CC(=O)O[C@@H]1[C@@H](O)[C@@H](O)[C@H](O[C@H]2[C@H](Oc3c(-c4ccc(O)cc4)oc4cc(O[C@@H]5O[C@H](CO)[C@@H](O)[C@H](O)[C@H]5O)cc(O)c4c3=O)O[C@H](CO[C@@H]3O[C@@H](C)[C@H](O)[C@@H](O)[C@H]3O)[C@H](O)[C@@H]2O)O[C@H]1C	none
O=C(Nc1ccc(I)cc1)c1ccc(Cl)cc1Cl	none
O=C1CCC(C(=O)N2CC=C(c3ccccc3)CC2)CN1CCc1ccccn1 (configuration not stated)	none
COc1ccc(NC(=O)N2C[C@@H]3C[C@H](C2)c2ccc(NS(=O)(=O)c4cccc(F)c4)c(=O)n2C3)cc1	none
O=C(Cc1ccc(F)cc1)Nc1c(C(=O)Nc2cccc(F)c2)oc2ccccc12	ST2 inh 93%
CCCCOc1cccc(N=Cc2c(C)[nH]n(-c3ccccc3)c2=O)c1	ST2 inh 36.0%
Cc1nnc(NC(=O)Nc2ccccc2)s1	none
CN(C)Cc1ccccc1-c1ccc2n(c1=O)C[C@H]1C[C@@H]2CN(C(=O)NC2CCCCC2)C1	none
CCOc1cc(OCC)cc(C(=O)Nc2cccc(-c3nc4ncccc4o3)c2)c1	none
CCSc1nc2c(c(=O)[nH]1)C(c1ccc(OC)cc1)C1=C(CC(C)(C)CC1=O)N2 (configuration not stated)	none
CCOC(=O)c1c(NC(=O)c2cc(C)on2)sc2c1CCCC2	none
Cc1ccc2[nH]c3c(c2c1)CN(C(=O)C1CCCN(CC(N)=O)C1)CC3 (configuration not stated)	none
CCOC(=O)c1sc(=NC(=O)c2cccc(Oc3ccccc3)c2)n(C)c1C	none
O=C(c1ccccc1)c1ccsc1	none
CCC(=O)c1ccccc1NC(=O)c1ccccc1Br	none
CC(=O)N1CCC(N2C[C@H](O)C[C@H]2c2nc(CS(=O)(=O)c3ccc(F)cc3)no2)CC1	none
O=C(c1ccc(Cl)cc1)N1CCN=C1SCc1cccnc1	none
CNC(=O)C(C)N(C)Cc1nc2ccccc2n1CC(C)C (configuration not stated)	none
COc1ccc(S(=O)(=O)N2C[C@@H]3C[C@H](C2)c2ccc(-c4ccc(OC(F)(F)F)cc4)c(=O)n2C3)cc1	none
COc1ccccc1NC1=CC(=NS(=O)(=O)c2ccc(Cl)cc2)c2ccccc2C1=O	ST2 inh 95%
CN(CCCC(=O)O)c1nc(-c2cccc([N+](=O)[O-])c2)cs1	none
O=C(NCc1cccs1)c1ccc2c(c1)N(Cc1cccc(Cl)c1)C(=O)CS2	none
CC(=O)n1c2ccccc2c2c1c1ccccc1n2C	none
O=c1c2c(nc(SCc3ccc(F)cc3)n1-c1ccc(Cl)cc1)CCS2	none
O=C1C(=C(O)c2ccccc2)NS(=O)(=O)c2ccccc21	none
CCc1nc(C)ccc1OCC(=O)N1CCCC2(CCNCC2)CC1	none
O=C(Nc1ccccc1)N1C[C@@H]2C[C@H](C1)c1ccc(-c3ccc(OC(F)(F)F)cc3)c(=O)n1C2	ST2 inh 33%
COCCOc1cc(C)c2c(c1C)C[C@H]([C@H](C)C(=O)NC(C)(C)C)CC2	none
O=C1CCc2nc3sc4c(c3c(=O)n2N1)CCCC4	none
Cc1ccc(-c2ccc(CCC(=O)O)[nH]2)cc1	ST2 inh 35%
Cc1ccc(Nc2cc(C)nc(Nc3ccc(NC(=O)c4ccc(Br)cc4)cc3)n2)cc1	none
Cc1cccn2c(=O)c(C=Nc3ccccc3)c(NCc3ccccc3)nc12	ST2 inh 39%
COc1ccc(-n2nc(C(=O)N3CCCCC3C)c3c4ccccc4n(C)c3c2=O)cc1Cl (configuration not stated)	ST2 inh 97%
COc1cc(S(=O)(=O)N2CCCCC2C)c(OC)cc1Cl (configuration not stated)	none
NNC(=O)C(=O)Nc1nc(-c2ccc(Br)cc2)cs1	none
CCOC(=O)C1CCN(C(=O)c2cn(CC(C)C)c(=O)c3cc(OC)c(OC)cc23)CC1	none
Nc1ccc(-c2nnc(-c3ccc(N)cc3)o2)cc1	ST2 inh 37.0%
CC(=O)NCCC1CCCCN1Cc1cc2cc(C)cc(C)c2[nH]c1=O (configuration not stated)	none
COc1ccc(Cc2noc(CN3CCN(Cc4cccs4)CC3)n2)cc1OC	none
CN(C)CCN(C)[C@@H]1[C@H](O)[C@H](CO)O[C@@H]1CN	none
Nc1nc(-c2ccco2)cc(C(F)(F)F)n1	none
Oc1oc(-c2ccccc2)nc1C=Nc1cc(Cl)c(Cl)cc1Cl	none
Cc1ccc2[nH]c(CCCNC(=O)c3c(Cl)cnn3C)nc2c1C	none
CCc1ccc(NC(=O)C2CCN(S(=O)(=O)c3ccc(Cl)cc3)CC2)cc1	none
Cc1cc(C)c(S(=O)(=O)n2cnc3ccccc32)c(C)c1	none
CCNC(=O)N[C@H]1CC[C@]2(C)CC[C@@H]([C@H](C)C(=O)N3CCCCC3)[C@H](O)[C@H]2[C@@H]1C	none
O=C1N=c2ccc(Br)cc2=C1c1sc(=O)[nH]c1O	none
O=C(Cc1ccccc1[N+](=O)[O-])N1CCN(c2ccccn2)CC1	none
